Most compounds without a hit are left out; they make up all but 2.9% or so of the library.
proKLK7 act: proKLK7 (human) activation, primary screen; purified proKLK7, EDANS-DABCYL substrate fluorescence; 100% is mature enzyme control, 0% vehicle; 370,000 compounds, 0.9% hits; P49862; activation, % at 7 µM;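 active = activation above the mean of all tested compounds plus 3 SD, computed per campaign excluding outliers beyond control limits, cut at about 13% in these data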
Target sequence (P49862 whole entry, looked up): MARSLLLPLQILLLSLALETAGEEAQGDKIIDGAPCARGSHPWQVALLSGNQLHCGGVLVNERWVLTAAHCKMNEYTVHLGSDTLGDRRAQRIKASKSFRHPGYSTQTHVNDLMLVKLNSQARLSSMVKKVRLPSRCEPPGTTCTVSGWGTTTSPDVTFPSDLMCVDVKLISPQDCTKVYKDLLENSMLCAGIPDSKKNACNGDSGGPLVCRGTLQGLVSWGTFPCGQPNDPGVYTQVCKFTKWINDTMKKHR
GAA850 FXN act: increases GAA850 frataxin promoter reporter activity; HEK293 lucGAA850 FXN promoter luciferase reporter, 24 h; percent of 10 µM SAHA response; AID 540364; 360,000 compounds, 0.56% hits; activation, % at 6 µM;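 active = activation above the average of all compounds screened plus 3 SD, cutoff fixed separately per campaign, cut at about 7.5% in these data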;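 also: 0% = DMSO wells and 100% = 10 µM SAHA wells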
SMARCA2 act: SMARCA2 function activation, primary screen | MG213 cells, MMTV-luciferase reporter, dexamethasone, overnight | 370,000 compounds, 1% hits | activation, % at 9.1 µM; in the data active = activation above about 7.8%;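 also: 0% = vehicle wells and 100% = reference activator wells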
FAS TE block: FAS thioesterase (human) inhibition; P49327; 360,000 compounds, 0.67% hits; AID 602261; recombinant FAS-TE, OMFH fluorogenic substrate, fluorescence endpoint; inhibition, % at 15 µM;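 active = compounds whose normalised, plate-corrected inhibition of enzyme fluorescence in the single-dose primary screen is 50% or more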;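 also: 0% = DMSO with enzyme and 100% = substrate without enzyme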
proKLK7 act conf: proKLK7 activation, confirmation; shares compounds with proKLK7 act; purified proKLK7, EDANS-DABCYL substrate fluorescence; scaled: vehicle 0, mature enzyme 100; activation, % at 7 µM; 3,200 compounds, 68% hits; AID 686949;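 active = activation, as change over the incubation, above the mean of all tested compounds plus 3 SD, cut at about 13% in these data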
EDANS interfere: fluorescence interference counter-screen for KLK7 activators; shares compounds with proKLK7 act; EDANS-DABCYL substrate fluorescence interference, no enzyme, 4 h; solvent 0%, active enzyme control 100%; activation, % at 7 µM; 3,200 compounds, 80% hits; AID 686952;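 active = activation above the all-compound mean plus 3 SD, ignoring values outside control-based bounds, cut at about 4.8% in these data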;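 also: value is the 4 h activation minus the activation read at time zero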
K7 EDANS ctr: counter-screen for kallikrein-7 activators: EDANS-DABCYL interference, dose response | shares compounds with proKLK7 act | EDANS-DABCYL peptide fluorescence interference, no enzyme | EC50, µM | 250 compounds, 20% hits;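 active = compounds that raise the fluorescence signal in this interference counterscreen, with EC50 at or below 10 µM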;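 also: intact quenched peptide substrate alone read at 355 nm excitation and 520 nm emission; signal is fluorescence gain from T0 to T4 after four hours at room temperature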
The depositor's hits bear a star; i = inactive; x = no result given.

SMILES	proKLK7 act	GAA850 FXN act	SMARCA2 act	FAS TE block	proKLK7 act conf	EDANS interfere	others
CCOC(=O)c1[nH]c2cc(OC)c(OC)cc2c1N	13*	1	2	-11	30*	31*
COc1ccc2ccc(=O)oc2c1	-1	1	0	-6	x	x
CCCCc1cc(=O)oc2c3c(cc(OCC(=O)N4CCC[C@H]4C(=O)O)c12)OC(C)(C)CC3	53*	3	0	15	57*	62*
O=C(NCC1CCCO1)c1cc(-c2ccco2)nc2ccccc12 (centres undefined)	59*	2	-4	-5	67*	68*
CCCc1cc2c(O)ccc(O)c2c(=O)o1	36*	x	0	x	256*	268*
CCCC(=O)Nc1c(-c2ccc(OC)cc2)c(=O)c2ccccc2n1C	17*	1	-3	-11	20*	17*	K7 EDANS ctr=i
CCN1C(=O)c2cccc3c(S(=O)(=O)N4CCCC4C(=O)O)ccc1c23 (centres undefined)	37*	1	-2	-2	22*	24*
COc1ccc(C(=O)c2sc(Nc3ccc(NC(C)=O)cc3)nc2C)cc1	-2	0	-6	-2	x	x
O=C(NCCc1ccccc1)C1CCC(CNc2c(N3CCCCC3)c(=O)c2=O)CC1 (centres undefined)	1	1	-1	-2	x	x
CN1Cc2c(N3CCOCC3)nc3sc(C(=O)c4ccc(Br)cc4)c(N)c3c2CC1(C)C	-1	3	3	46	x	x
Cc1c(C)c2cc(Cl)c(O)c(CN(C)C)c2oc1=O	74*	-3	-2	-7	63*	65*
O=Cc1c(SCCO)nc2ccccn2c1=O	31*	2	-2	-8	23*	24*
CCc1nn(CC(=O)Nc2ccc(Br)c(C)c2)c(=N)s1	0	-1	-4	-133	x	x
COc1ccc(C(=O)OCC(=O)c2ccc(CNC(C)=O)s2)cc1	0	3	-1	-3	x	x
COc1cc(/C=N/NC(=O)c2cc(C34CC5CC(CC(C5)C3)C4)[nH]n2)ccc1O	0	-1	0	1	x	x
CC(Nc1ccc2c(c1)OCCO2)C(=O)Nc1ccc2c(c1)OCO2 (centres undefined)	49*	-4	-2	-2	39*	52*
Cc1ccc2nc(N3CCN(CCO)CC3)nc(-c3ccccc3)c2c1	21*	0	-1	-5	6	4.1*
COC(=O)C1=CN(C2CC2)C=C(C(=O)OC)C1c1ccccc1OC	37*	-2	-2	-2	78*	78*
COc1ccc(/C=C(\C#N)C(=O)NCc2ccccc2)cc1	38*	1	-2	-1	-187	-241
CC(=O)Oc1ccc2c(C)c(CC(=O)N3CCN(C(=O)C4COc5ccccc5O4)CC3)c(=O)oc2c1C (centres undefined)	155*	0	5	1	344*	368*
COCCCNC(=O)CC1C[C@H](C(=O)N2CCCCC2)[C@@]2(C)c3[nH]c4ccccc4c3CCN2C1=O (some centres undefined)	0	-3	-3	-6	x	x
Cc1ccc(C(=O)Oc2ccc3ccc(=O)oc3c2)cc1	41*	0	-1	-2	111*	107*
COC(=O)CSc1nc(C)cc(C)c1C#N	58*	0	1	1	125*	121*
O=C(CC1CCCCC1)N1CCC(c2nc(-c3ccc(S(=O)(=O)N4CCCC4)cc3)no2)CC1	1	-2	-3	24	x	x
Cc1c(NC(=O)CN2CCC(C(N)=O)CC2)cccc1[N+](=O)[O-]	1	-1	0	-8	x	x
SMILES	proKLK7 act	GAA850 FXN act	SMARCA2 act	FAS TE block	proKLK7 act conf	EDANS interfere	others
N#CCCN1CCN(S(=O)(=O)c2cc(Cl)ccc2Cl)CC1	1	-1	2	0	x	x
CCOc1ccccc1C1NC(=O)c2ccccc2N1 (centres undefined)	13*	-1	-4	-6	13*	12*
Cc1cc(NC(=O)COC(=O)CSc2nc3cc(Cl)ccc3n2Cc2ccccc2)no1	13*	0	-4	18	4	2
CCCCCn1c(N)c(C#N)c2nc3ccccc3nc21	22*	2	-3	9	-60	-56
Cc1ccc(-c2cc(C(=O)NCCCn3ccnc3)c3ccccc3n2)s1	35*	2	0	-19	75*	76*
COc1ccccc1N1C(=O)C2CC=CC(C)C2C1=O (centres undefined)	-1	1	-1	-8	x	x
CCN1CCN(c2ccc(N3CCN(C(=O)c4ccc(Br)o4)CC3)nn2)CC1	19*	2	4	-4	6	4.4*
COc1ccc2[nH]c(=O)c(CN(CC3CCCO3)C(=S)Nc3ccccc3)cc2c1 (centres undefined)	2	0	0	-1	x	x
CN(C(=O)C1CCCO1)c1nnc(-c2ccccn2)s1 (centres undefined)	98*	3	1	-7	94*	95*
N#C/C(=C\c1ccc(-c2nc3ccccc3s2)o1)C(N)=O	17*	4	4	-4	7	5.9*
COc1ccc(C(=O)Nc2cccc(NC(C)=O)c2)cc1	0	1	5	-8	x	x
CCC(CC)c1nn2c(N)c(/C=C3\C(C)=Nc4ccccc43)c(=O)nc2s1	0	0	-2	15	x	x
COc1ccccc1Oc1coc2c(CN3CCN(C)CC3)c(O)ccc2c1=O	74*	0	-2	-5	74*	78*
COc1ccccc1C=NNC(=O)c1ccncc1	1	-2	2	-7	x	x
COc1cc2c(cc1OC)-c1cc(Nc3ccc(F)cc3)nc(=O)n1CC2	0	6	1	2	x	x
CC1CC(C)CN(C(=O)CSCC(=O)O)C1 (centres undefined)	1	1	-4	-4	x	x
CC(=O)c1ccc(-c2ccc(C(=O)NCC3CCCO3)o2)cc1 (centres undefined)	29*	3	4	-7	43*	45*
Cc1ccccc1NC(=O)CSc1nnc(-c2cc(-c3ccccc3)n[nH]2)n1N	0	x	0	x	x	x
N#Cc1c(C(F)(F)F)cc(-c2cccc(Cl)c2)[nH]c1=O	20*	-3	-2	-1	51*	48*
COc1ccc(NC(=O)C2CCCN(c3c4c(nc5ncnn35)CCC4)C2)cc1 (centres undefined)	1	-1	-2	-2	x	x
NC(=O)COc1ccc2cc(-c3ccccc3)c(=O)oc2c1	59*	3	3	-6	63*	64*
O=[N+]([O-])c1ccccc1N/N=C\c1ccccc1Cl	0	4	3	-4	x	x
Cc1ccccc1C1NC(=O)c2ccccc2O1 (centres undefined)	-1	3	-2	-12	x	x
O=C(O)Cc1sc(-c2ccc(Cl)cc2)nc1-c1ccccc1	1	0	2	-7	x	x
COc1ccccc1C(=O)NCC(=O)Nc1ccc2c(c1)OCO2	0	0	0	-5	x	x
